Source: PubChem
Most compounds without a hit are left out; they make up all but 7.4% or so of the library.
FLuc inh = Photinus pyralis luciferase inhibition; P08659; actives 2.5% (n = 76,000); purified P. pyralis luciferase, luminescence, biochemical; Potency, µM (highest dose often 115 µM), usual class: inhibitors; also: nearly all actives have a fitted effect of over 65% in size
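Purified 10nM P. pyralis luciferase with 10uM D-luciferin and 10uM ATP in 50mM Tris acetate pH 7.5, 10mM Mg acetate, 0.01% Tween-20, 0.05% BSA. qHTS titration; luminescence read by CCD imager.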
SNCA viab count = counter-screen for SNCA expression inhibitors: cell viability; HEK-293-SNCA-luc viability, GF-AFC fluorescence, 24 h; Potency, µM (titrated, usually from 57.1 µM), usual class: cytotoxic; AID 1671193; actives 0.12% (n = 150,000); also: nearly all actives have a fitted effect of over 30% in size
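Cytotoxicity counterscreen: after 24 h compound treatment of genome-edited SNCA-luciferase HEK-293 cells, live-cell protease substrate GF-AFC read by fluorescence after 30 min; activity scaled between DMSO (0%) and medium-only (-100%), curves Hill-fitted.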
HEK cytotox = kills HEK 293 cells; actives 6.6% (n = 94,000); Potency, µM (doses to about 115 µM), most hits filed as inhibitors; HEK 293 viability, ATP luminescence (CellTiter-Glo), 48-72 h; AID 1345083; also: nearly all actives have a fitted effect of over 60% in size
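250 HEK 293 cells/well; compound by pintool; incubated 48 or 72 hr at 37 degree Celsius; CellTiter-Glo added, 10 min RT, luminescence imaged.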
3T3 cytotox = NIH 3T3 cell cytotoxicity | AID 1345082 | NIH 3T3 viability, CellTiter-Glo ATP luminescence, 48-72 h | actives 4.3% (n = 94,000) | Potency, µM (highest dose often 96.7 µM), actives largely listed as inhibitors; also: nearly all actives have a fitted effect of over 55% in size
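Cytotoxicity was measured by CellTiter-Glo ATP luminescence after 48 or 72 h compound exposure at 37 °C. Mouse NIH 3T3 fibroblasts were seeded at 400 cells/well and dosed by 23 nL pin transfer.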
SNCA expr inh = reduces expression of the alpha-synuclein gene; actives 0.17% (n = 140,000); Potency, µM (highest dose often 57.2 µM), most hits filed as inhibitors; HEK-293 SNCA-luciferase knock-in, luminescence, 24 h; also: nearly all actives have a fitted effect of over 45% in size
hNpr1 antagonist = antagonists of human natriuretic peptide receptor Npr1. HEK293 hNpr1 GloSensor cGMP, ANP-stimulated luminescence. Potency, µM (series often up to 46.3 µM), hits mostly inhibitors. actives 1.6% (n = 76,000). AID 1347048; calls by dose curve; also: nearly all actives have a fitted effect of over 60% in size
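Compound pre-incubated 30 min at room temperature on GloSensor-loaded HEK293 cells stably carrying hNpr1 and the pGS-40F cGMP biosensor. Stimulation uses hNppA at 0.1 nM final; luminescence is taken at baseline and 20 min post-agonist.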
Large screens that a line does not name were inactive. Unless noted, calls follow the shape of the dose curve; as a rule, active = well fitted curve in the direction sought with a large enough effect; inconclusive = small, poorly fitted or top-dose-only effect, or another doubt; inactive = no such curve, though single readings can be large; an effect the other way counts as inactive or inconclusive.

O=C1CCC(c2ccccc2)(C2CCN(Cc3ccc(I)cc3)CC2)C(=O)N1 (stereo unspecified)	none (no result: FLuc inh, HEK cytotox, 3T3 cytotox, SNCA expr inh, hNpr1 antagonist)
COc1ccc(-c2cn3c(n2)CO[C@@H](CNCc2ccccc2OC)C3)cc1	FLuc inh inconclusive, HEK cytotox inconclusive, 3T3 cytotox inconclusive
O=C(NCC(F)(F)F)C1CCN(c2ccnc3ccnn23)CC1	HEK cytotox inconclusive, 3T3 cytotox inconclusive (no result: FLuc inh, hNpr1 antagonist)
O=C(CNC(=O)c1cccc(-c2ccc(C(F)(F)F)cc2)c1)NCc1ccc2c(c1)OCO2	HEK cytotox inconclusive (no result: FLuc inh, hNpr1 antagonist)
CCC1=C(C(=O)OC)C(c2cccc(C)c2)N2C(CC(=O)N3CCCCC3C)=CSC2=N1 (stereo unspecified)	HEK cytotox 45µM
O=c1c2nc(-c3ccsc3)ccc2ncn1-c1ccc(F)cc1F	HEK cytotox 100µM, 3T3 cytotox 45µM
Cc1ccc(Nc2ccnc(N3CCC(C(=O)N4CCN(C)CC4)CC3)n2)cc1	HEK cytotox inconclusive, 3T3 cytotox inconclusive (no result: FLuc inh, hNpr1 antagonist)
Cc1ccc(-c2cn3c(n2)CO[C@@H](CNCc2ccc(S(C)(=O)=O)cc2)C3)cc1	FLuc inh inconclusive, HEK cytotox inconclusive
O=C(Nc1ccc2c(c1)OCO2)c1cc(-c2ccc(Br)cc2)on1	none (no result: FLuc inh, HEK cytotox, 3T3 cytotox, hNpr1 antagonist)
COc1ccccc1-c1cccc(C(=O)N2CCC[C@H]2C(=O)NCc2ccc(C(F)(F)F)cc2)c1	HEK cytotox 79.4µM, 3T3 cytotox inconclusive (no result: FLuc inh, hNpr1 antagonist)
CNC(=O)c1cc(C2CC2)nc2onc(C3CCN(C(=O)c4ccccc4OC)CC3)c12	none (no result: FLuc inh, SNCA viab count, SNCA expr inh, hNpr1 antagonist)
CCc1ccc(-n2nc(C)c3c(C(=O)N4CCN(c5cccc(Cl)c5)CC4)cc(C)nc32)cc1	none (no result: FLuc inh, HEK cytotox, 3T3 cytotox, hNpr1 antagonist)
COC1CCN(C(=O)c2coc(COc3ccc(F)cc3Cl)n2)CC1	3T3 cytotox inconclusive
O=C(Nc1cccc(Cl)c1)c1cc(-c2ccccc2)on1	none (no result: FLuc inh, HEK cytotox, 3T3 cytotox, hNpr1 antagonist)
CCC1Oc2ccc(NC(=O)Cc3ccccc3)cc2CN(Cc2ccc3c(c2)OCO3)C1=O (stereo unspecified)	HEK cytotox 35µM, 3T3 cytotox inconclusive
CCN1CCN(CC(=O)NCc2ccc3[nH]c(-c4ccc(F)cc4)c(C)c3c2)CC1	FLuc inh inconclusive, HEK cytotox 18µM, 3T3 cytotox 22µM
COc1ccc(Nc2ccnc(N3CCCC(C(=O)NC4CCCC4)C3)n2)cc1 (stereo unspecified)	HEK cytotox inconclusive, 3T3 cytotox 39.8µM (no result: FLuc inh, hNpr1 antagonist)
COc1cc(OC)c(-c2nc3ccc(-c4ccc(OC)c(OC)c4OC)cc3o2)cc1OC	HEK cytotox inconclusive, 3T3 cytotox 32µM
Cc1ccc(CNC(=O)c2ccc(NC(=O)c3cc4c(=O)[nH]c(C)cn4n3)cc2)cc1	FLuc inh 11µM, HEK cytotox inconclusive
O=C(CC1CCCC1)N1CC[C@@H]2COCCN(Cc3ccccc3)[C@@H]2C1	HEK cytotox 79µM
Cc1cccc(C)c1-c1nnc2ccc(C(=O)NCc3cccs3)cn12	HEK cytotox inconclusive (no result: FLuc inh, hNpr1 antagonist)
COC1CN(c2cccc(F)c2)C12CCN(C(=O)c1ccc3ncccc3c1)CC2 (stereo unspecified)	HEK cytotox inconclusive (no result: FLuc inh, hNpr1 antagonist)
COc1ccc(-n2c(=O)c(C(=O)N3CCC(C#N)CC3)nc3cccnc32)cc1	none (no result: FLuc inh, hNpr1 antagonist)
CN(C)c1nccnc1OC1CCN(C(=O)CC2CCCC2)C1 (stereo unspecified)	FLuc inh 35.5µM, HEK cytotox inconclusive
Cc1ccccc1NC(=O)C1CCc2nc(N3CCN(C(=O)C(C)C)CC3)sc2C1 (stereo unspecified)	SNCA viab count inconclusive, HEK cytotox 10µM, 3T3 cytotox 35µM
CO[C@H]1C(=O)N(C2CCN(C(=O)C(C)C)CC2)[C@H]1c1ccncc1	none (no result: FLuc inh, hNpr1 antagonist)
CN(c1ccccc1)c1ccc2nnc(-c3cc(C(=O)NCCc4ccccc4)ccn3)n2n1	HEK cytotox inconclusive, 3T3 cytotox inconclusive
O=C(NC1CCCCCC1)c1ccc2nc(-c3ccncc3)oc2c1	none (no result: FLuc inh, hNpr1 antagonist)
CCN1c2cc(C(=O)Nc3cc(OC)cc(OC)c3)ccc2C(=O)N2CCCCC21 (stereo unspecified)	HEK cytotox inconclusive
COc1cccc(-c2ccc(C(=O)N3CCC(NC(=O)C(C)(C)C)CC3)cc2)c1	HEK cytotox inconclusive, 3T3 cytotox 40µM (no result: FLuc inh, hNpr1 antagonist)
COc1ccccc1-c1nccc2c(=O)cc(N3CCOCC3)oc12	HEK cytotox inconclusive, 3T3 cytotox 25.1µM
Clc1ccc(CNC[C@H]2Cn3c(-c4ccccc4)cnc3CO2)cc1	HEK cytotox 100µM, 3T3 cytotox 89.1µM, hNpr1 antagonist inconclusive
COc1ccc(CN2C[C@H]3CN(Cc4c[nH]c5ccccc45)CCN3C2=O)cc1	HEK cytotox 100µM, 3T3 cytotox inconclusive
COCc1ccc2c(c1)c(OC(C)(C)C(=O)NCc1ccncc1)nn2Cc1cccnc1	3T3 cytotox inconclusive
O=C(CCc1c[nH]c2ccccc12)NC1CCCc2c1[nH]c1ccc(F)cc21 (stereo unspecified)	HEK cytotox inconclusive, 3T3 cytotox 40µM
COc1ccc(CNC(=O)C2CCCCN2Cc2ccc(-c3ccccc3OC)cc2)cc1OC (stereo unspecified)	HEK cytotox 31.6µM, 3T3 cytotox inconclusive (no result: FLuc inh, SNCA viab count, SNCA expr inh, hNpr1 antagonist)
Cc1ccc(-c2cn3c(n2)CO[C@@H](CNCc2ccc(Cl)cc2)C3)cc1	FLuc inh inconclusive, HEK cytotox 56µM, 3T3 cytotox 45µM, hNpr1 antagonist inconclusive
CN(c1ccccc1)c1ccc2nnc(-c3cc(C(=O)NCc4ccncc4)ccn3)n2n1	HEK cytotox 71µM, 3T3 cytotox inconclusive
CC(C)(CC1Cc2ccccc2C1)NC(=O)C1CC2(CCNCC2)CN1 (stereo unspecified)	HEK cytotox 25.1µM, 3T3 cytotox 31.6µM
COC(=O)N1CCCC1C(=O)N1CCC(c2ccccc2)CC1 (stereo unspecified)	none (no result: FLuc inh, hNpr1 antagonist)
Cc1nn(-c2ccccc2)c2c1C(C(C)C)N(C1CCN(C(=O)C(C)(C)C)C1)C2=O (stereo unspecified)	HEK cytotox 89µM, 3T3 cytotox inconclusive (no result: FLuc inh, SNCA viab count, SNCA expr inh, hNpr1 antagonist)
O=C(NCc1ccc(F)cc1)c1cnc2n[nH]c(-c3ccccc3)c2n1	HEK cytotox inconclusive, 3T3 cytotox 50µM, SNCA expr inh inconclusive
CCC(=O)N1CCN(c2nc3c(s2)CC(C(=O)NCc2ccc(C)o2)CC3)CC1 (stereo unspecified)	HEK cytotox inconclusive, 3T3 cytotox inconclusive
O=C(c1cc(F)ccc1F)N1CCC(Oc2cccnc2)C1 (stereo unspecified)	none (no result: FLuc inh, hNpr1 antagonist)
COc1ccc(C(=O)N2CC(=O)N(Cc3c(OC)cccc3OC)CC(O)C2)cc1 (stereo unspecified)	3T3 cytotox inconclusive (no result: FLuc inh, SNCA viab count, SNCA expr inh, hNpr1 antagonist)
CCOC(=O)c1oc2ccc(S(=O)(=O)NCC3Cn4cccc4C(=O)N3C)cc2c1C (stereo unspecified)	HEK cytotox 39.8µM, hNpr1 antagonist inconclusive
